Experimental data from PubChem BioAssay AID1671190 (National Center for Advancing Translational Sciences (NCATS), 2021).
The campaign covered roughly 580,000 compounds. About 6,100 (1.1%) were called active. Where a call stands in place of a potency, no number is given. About 15% were inconclusive and are not listed. The sample holds actives, similar compounds and a random draw of the others, so the mix is not that of the screen. Calls come from the whole dose curve; as a rule, active = well fitted inhibition curve with a large enough effect; inconclusive = small, poorly fitted or top-dose-only effect, or another doubt; inactive = no such curve, though single readings can be large or run the other way.

Target: Polyunsaturated fatty acid lipoxygenase ALOX12 (Homo sapiens) (UniProt P18054)
Test: Primary qHTS assay for inhibitors of human arachidonate 12S-lipoxygenase (ALOX12): Round 2
Details: purified 12hLO, xylenol orange hydroperoxide absorbance; series mostly up to 108 µM
Procedure, shortened: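 Purified human 12hLO (150 nM final) in 25 mM Hepes, 0.01% Triton X-100, pH 7.0 was preincubated 15 min at room temperature with compound. Then 40 uM arachidonic acid was added, 30 min. Hydroperoxide was read by Fe-XO absorbance ratio 573/405 nm.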
Potency is the fitted concentration of half-maximal effect.

Sequence of Polyunsaturated fatty acid lipoxygenase ALOX12 (Homo sapiens) (P18054 whole entry, looked up): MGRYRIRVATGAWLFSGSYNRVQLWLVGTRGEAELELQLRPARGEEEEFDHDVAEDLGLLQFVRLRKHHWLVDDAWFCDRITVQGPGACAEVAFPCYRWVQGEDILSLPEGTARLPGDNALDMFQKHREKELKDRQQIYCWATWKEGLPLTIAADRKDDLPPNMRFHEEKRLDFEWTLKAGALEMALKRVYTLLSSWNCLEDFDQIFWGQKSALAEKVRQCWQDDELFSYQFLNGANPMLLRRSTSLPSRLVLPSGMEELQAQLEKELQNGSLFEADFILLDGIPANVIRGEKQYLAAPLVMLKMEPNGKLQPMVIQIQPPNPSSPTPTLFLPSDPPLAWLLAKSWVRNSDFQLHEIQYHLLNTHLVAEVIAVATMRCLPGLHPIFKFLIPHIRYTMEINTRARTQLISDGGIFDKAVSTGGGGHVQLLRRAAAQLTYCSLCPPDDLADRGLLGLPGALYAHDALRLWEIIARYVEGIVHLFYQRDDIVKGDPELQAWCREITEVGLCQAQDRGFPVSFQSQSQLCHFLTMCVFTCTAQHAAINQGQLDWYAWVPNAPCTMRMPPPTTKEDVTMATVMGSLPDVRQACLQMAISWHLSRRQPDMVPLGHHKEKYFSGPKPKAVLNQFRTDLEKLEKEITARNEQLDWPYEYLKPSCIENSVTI

Row | SMILES | Potency
1 | CNC(=O)c1ccc(-c2nc(CN3CCN(C(=O)Nc4ccc(C)c(C)c4)CC3)c(C)o2)cc1 | inactive
2 | COC(=O)C1=C(C)N(Cc2ccccc2C(F)(F)F)C(=NCC2CC2)NC1c1cccc(Cl)c1 (stereo unspecified) | inactive
3 | CCCN(C1CCS(=O)(=O)C1)S(=O)(=O)c1ccc(OC)cc1 (stereo unspecified) | inactive
4 | CC(C)Oc1ccc(Cc2n[nH]c(=S)n2Cc2ccccc2)cc1Cl | inactive
5 | Cc1cc(S(=O)(=O)N2CCCC2c2nnc3ccccn23)ccc1Br (stereo unspecified) | inactive
6 | COc1ccc(OC)c(NC(=O)c2nc3ccccc3nc2N2CCCC2)c1 | inactive
7 | Cc1ccc(NC2(C#N)C(=O)Nc3ccccc32)cc1 (stereo unspecified) | inactive
8 | COc1cccc(NC(=O)C2(C#N)CCCC2)c1 | inactive
9 | O=C(OCc1cc(Cl)c2c(c1)OCCCO2)C12CC3CC(CC(Cl)(C3)C1)C2 | inactive
10 | CC1(C)[C@H]2CC[C@@H](CNC(=O)c3ccccc3F)[C@@H]1C2 | inactive
11 | CCN(Cc1nc(-c2ccc(OC)c(OC)c2)no1)C(=O)Nc1cccc2ccccc12 | inactive
12 | Cc1nonc1OCCNC1CCC2(CCNCC2)CC1 | inactive
13 | O=C(NC(=O)c1ccccc1N1CCCCC1)Nc1ccc(Br)cc1 | inactive
14 | CNC(=O)c1nn(CC(=O)NC(C)c2ccccc2)c(=O)c2ccccc12 (stereo unspecified) | inactive
15 | Cc1ccccc1/C=C/C(=O)NC(C)CO (stereo unspecified) | inactive
16 | COc1ccc(CN2CCN(Cc3cccnc3)CC2)cc1OCc1ccccc1 | 0.708 µM (active)
17 | CC(C)CN1CCOC(CNC(=O)N2CCN(S(=O)(=O)c3ccc(C#N)cc3)CC2)C1 (stereo unspecified) | inactive
18 | CCNC(=O)CN1CCCN(C(=O)CCCc2c[nH]c3ccccc23)CC1 | inactive
19 | O=C(c1cccc(F)c1)N1CCN(c2ccc([N+](=O)[O-])c3cccnc23)CC1 | 39.8 µM (active)
20 | Cc1cc(C)cc(-n2ccnc2SCC(=O)Nc2nc3ccccc3s2)c1 | inactive
21 | COc1ccc(CCNc2ncnc3c2nnn3Cc2ccccc2)cc1 | inactive
22 | C=CCNC(=O)CSc1nc(-c2ccccc2)c(-c2ccccc2)o1 | inactive

Row | SMILES | Potency
23 | CCOCCCNCc1ccccc1Cl | inactive
24 | N#Cc1cccc(CN2CCC(c3ccnn3CCO)CC2)c1 | inactive
25 | O=C(c1ccc2c(c1)OCO2)N1CCC(n2c(=O)[nH]c3ccccc32)CC1 | inactive
26 | CCC1(C)Cc2c(sc3nnn(CC(=O)Nc4ccc(Cl)cc4)c(=O)c23)CO1 (stereo unspecified) | inactive
27 | COc1cccc(C2CC(=O)Nc3nc(N)sc32)c1OCc1ccccc1 (stereo unspecified) | 7.94 µM (active)
28 | COC(=O)C1CCN(c2nc3ccccc3nc2C(C#N)C(=O)NC2CCCC2)CC1 (stereo unspecified) | inactive
29 | COc1ccc(C(C#N)=C2C=CC(=NO)c3ccccc32)cc1 | 39.8 µM (active)
30 | Cc1cc(/C=N/n2cnnc2)c(C)n1-c1ccc2ncccc2c1 | inactive
31 | O=C(CSc1ccncc1)N1CCCC(O)(CN2CCCC2)C1 (stereo unspecified) | 25.1 µM (active)
32 | Cc1nc(-c2ccccc2Cl)sc1C(=O)NC1C=CS(=O)(=O)C1 (stereo unspecified) | inactive
33 | CC(Sc1nc2cc(S(=O)(=O)N3CCCCC3)ccc2o1)C(=O)N1CCc2ccccc21 (stereo unspecified) | inactive
34 | O=C(Nc1ccccc1F)c1ccc2c(c1)n(Cc1ccccc1)c(=O)c1ccnn12 | inactive
35 | Cc1ccc(S(=O)(=O)C(C#N)c2nc3ccccc3nc2N2CCCC2)cc1C (stereo unspecified) | inactive
36 | COc1ccccc1C(=O)OCc1ccc(F)cc1 | inactive
37 | Cc1ccnc(-c2cccc([N+](=O)[O-])c2)[n+]1[O-] | inactive
38 | O=C1CC(c2ccc(C(F)(F)F)cc2)c2sc(C(=O)O)c(-c3ccccc3)c2N1 (stereo unspecified) | inactive
39 | CC(C)Nc1nc(N(c2ccccc2)c2ccccc2)nc(-n2ccnc2)n1 | inactive
40 | N#Cc1ccc(OCC(O)CNCCC2=CCCCC2)cc1 (stereo unspecified) | inactive
41 | COCc1nc(CCNC(=O)CCc2ccccc2)no1 | inactive
42 | CC(C)c1ccc(C2CC(=O)N3CN(C4CCCCC4)CSC3=C2C#N)cc1 (stereo unspecified) | 17.8 µM (active)
43 | S=c1[nH]nc(-c2cc(-c3ccsc3)n[nH]2)n1-c1ccccc1 | 15.8 µM (active)
44 | CCS(=O)(=O)n1nc(-c2ccccc2)nc1SCc1ccccc1 | 28.2 µM (active)

Row | SMILES | Potency
45 | CCOC(=O)N1CCN(Cc2nc(Cc3cccc(C(F)(F)F)c3)no2)CC1 | inactive
46 | O=C(NCCc1ccc(Cl)cc1)C1CCCN1C(=O)NCc1ccccc1 (stereo unspecified) | inactive
47 | O=C(N[C@H](Cc1ccccc1)C(=O)N1CCCN(Cc2cccs2)CC1)[C@H]1O[C@@H](n2ccc(=O)[nH]c2=O)[C@H](O)[C@@H]1O | inactive
48 | COc1ccc(Nc2nc(-c3cccc(OC)c3OC)no2)cc1 | inactive
49 | Cc1ccc(CNCc2ccc3c(c2)OCO3)c(C)c1 | 44.7 µM (active)
50 | O=C(CSc1nc2ccc(NC(=O)c3ccc(F)cc3)cc2s1)NC1CCCCC1 | 3.98 µM (active)
51 | CC[C@@H]1Cc2cc(O)ccc2C2=C1c1ccc(O)cc1C[C@H]2CC | 50.1 µM (active)
52 | O=C1Nc2ccc(-c3ccc(Cl)cc3)cc2C(=O)N2CC[C@H](NC(=O)N3CCOCC3)[C@@H]12 | inactive
53 | C=CCN(C)C(=O)[C@@H](C)C1CC[C@@]2(C)Cc3sc(NS(=O)(=O)c4ccc(Cl)cc4)nc3[C@@H](C)[C@@H]2[C@H]1O (stereo partly specified) | 31.6 µM (active)
54 | Cc1oc(-c2ccccc2)nc1C(=O)NCCCN1CCCC1=O | inactive
55 | COc1c(I)cc(Br)cc1/C=C/C(=O)O | inactive
56 | COCCNC(=O)COc1cc(O)c2c(=O)cc(-c3ccccc3)oc2c1 | inactive
57 | Cc1[nH]c2ccccc2c1C(=O)C(C)Sc1nnc(C2CC2)o1 (stereo unspecified) | inactive
58 | CC(C)C(=O)N(Cc1ccc2cc[nH]c2c1)C1CC1 | inactive
59 | O=C(CSc1nnc(-c2ccc(Cl)cc2)o1)N1CCC(c2ccccc2)=N1 | inactive
60 | Cc1ccc(CN(CC(=O)NCC2CCCO2)C2CC2)cc1 (stereo unspecified) | inactive
61 | COc1ccc(C2=C(C)C(=NC(C)C34CC5CC(CC(C5)C3)C4)NS2(=O)=O)cc1 (stereo unspecified) | inactive
62 | CCN(CC)S(=O)(=O)c1ccc(Sc2nnc(C)s2)nc1 | inactive
63 | O=C(NC(Cc1ccccc1)C(=O)O)c1cccc(C(F)(F)F)c1 (stereo unspecified) | inactive
64 | O=C(COc1ncnc2ccccc12)Nc1cc(F)ccc1F | inactive
65 | CC(C)CC1CCCN1 (stereo unspecified) | inactive
66 | Cc1ccc(NC(=O)CCc2nc(C(C)(C)C)no2)nc1 | inactive

Row | SMILES | Potency
67 | Nc1nc2c(s1)C(c1ccccc1)CC(=O)N2 (stereo unspecified) | 22.4 µM (active)
68 | O=C(Cc1cccc(F)c1)NC1CCC(c2ccccc2)CC1 (stereo unspecified) | inactive
69 | CCC1(CC)Cc2ccccc2-c2nc(CCl)[nH]c(=O)c21 | 7.08 µM (active)
70 | N#Cc1ncn(CCC(=O)Nc2ccc(F)c(F)c2)n1 | inactive
71 | O=C(CN1CCN(Cc2ccc(Cl)cc2)C1=O)NCc1ccc(F)cc1 | inactive
72 | Cc1[nH]n(C)c(=O)c1N=Nc1ccc(S(C)(=O)=O)cc1 | 6.31 µM (active)
73 | Cc1nc2c(c(C)c1CCC(=O)NCCN1CCCC1)c(=O)n(C)c(=O)n2C | inactive
74 | S=C(NCc1ccccc1)Nc1ccc(NC(=S)NCc2ccccc2)c(Cl)c1 | inactive
75 | COc1cccc(C(=O)Nc2ccc3oc(C)nc3c2)c1 | inactive
76 | CC(=O)Nc1ccc(NC(=O)CSc2nnc(C3CC3)n2-c2ccccc2)cc1 | inactive
77 | CCn1c(SCC(=O)Nc2ccccc2C(=O)NC2CC2)nnc1-c1ccoc1C | inactive
78 | C#C[C@]1(O)CC[C@H]2[C@@H]3CCC4=CC(=O)CC[C@@H]4[C@H]3CC[C@@]21CC | inactive
79 | CSc1cccc(NC(=O)N[C@H]2CCN3C(=O)[C@H](Cc4ccc(F)cc4)NC(=O)[C@@H]3C2)c1 | inactive
80 | O=C(NCCc1cccnc1)c1cccc(Cl)c1Cl | inactive
81 | CC(C)(C)c1ccc(/C=C/C(=O)NC2CCS(=O)(=O)C2)cc1 (stereo unspecified) | inactive
82 | CC(C)CNc1nc(-c2ccc3c(c2)CCCN3S(C)(=O)=O)cs1 | 14.1 µM (active)
83 | O=C(NCCc1ccco1)C1c2ccccc2C(=O)N(Cc2ccccc2)C12CCCC2 (stereo unspecified) | inactive
84 | CCn1cc(C#N)c(=O)n(Cc2noc(-c3ccc(Cl)cc3)n2)c1=O | inactive
85 | CCOc1cc2cc(C(=O)c3cc(C)ccc3O)cnc2cc1OCC | inactive
86 | CN(C)S(=O)(=O)c1cccc(-c2nn(-c3ccccc3)cc2/C=C2\SC(=S)N(CC(=O)O)C2=O)c1 | 39.8 µM (active)
87 | CCN(C(=O)CCc1c[nH]c2ccccc12)c1ccc(F)cc1 | inactive
88 | COc1ccccc1NS(=O)(=O)c1ccc2oc(SCCOc3ccccc3F)nc2c1 | inactive

Row | SMILES | Potency
89 | Cc1ccc(C(=O)Nc2cnc3ccccc3c2)cc1[N+](=O)[O-] | inactive
90 | N#Cc1cccc(-c2ccc3ncnc(NCc4cccs4)c3c2)c1 | 50.1 µM (active)
91 | O=C(c1cc2ccccc2oc1=O)N(Cc1ccccc1)c1cccc([N+](=O)[O-])c1 | inactive
92 | Cc1cccc(CN2CCN(C3CN(Cc4cn(Cc5cc(C)cc(C)c5)nn4)S(=O)(=O)C3)CC2)c1 (stereo unspecified) | inactive
93 | COc1cc(C2CC(=O)Nc3nc(-c4ccccc4)[nH]c(=O)c32)ccc1OCc1ccc(F)cc1 (stereo unspecified) | inactive
94 | CCc1n[nH]c(=S)n1/N=C/c1c[nH]c2ccc(Br)cc12 | 15.8 µM (active)
95 | COc1ccc(NC(C)=O)cc1NC(=O)c1nc(-c2ccccc2)oc1C | inactive
96 | CC(=O)c1sc(N2C(=O)c3oc4ccccc4c(=O)c3C2c2ccc(C)cc2)nc1C (stereo unspecified) | inactive
97 | CCCc1nc(-c2ccccc2O)n(-c2ccccc2)n1 | inactive
98 | Cc1ccc(C(=O)N/C(=C\c2ccco2)C(=O)N2CCSCC2)cc1C | inactive
99 | Cc1cc2nc(-c3ccccc3)c(-c3ccccc3)nc2cc1C | inactive
100 | Cc1cc(O)c(NC(=O)c2ccc(C)c([N+](=O)[O-])c2)cc1C | inactive
101 | Cc1ccc(-c2cn3nc(N4CCCC(C(=O)NCCc5cccs5)C4)sc3n2)cc1 (stereo unspecified) | inactive
102 | Cc1ccc(-c2csc(-c3cc4c([nH]c3=O)CC(c3ccco3)CC4=O)n2)cc1 (stereo unspecified) | 2.24 µM (active)
103 | Cc1cc2nc(/C(C#N)=C\c3ccc(OCc4ccc(F)cc4)cc3)[nH]c2cc1C | inactive
104 | Cc1cccc(Oc2c(C(F)(F)F)oc3cc(OCC(=O)OCCC(C)C)ccc3c2=O)c1 | inactive
105 | Cc1onc(-c2ccccc2)c1C(=O)NNC(=S)NC(=O)c1ccc(F)cc1 | 39.8 µM (active)
106 | Cc1ccc(C(=O)N2CCC(c3n[nH]c(=O)n3-c3ccccc3)CC2)cc1F | 28.2 µM (active)
